Test [1] in a line: antimalarial activity against Dd2 strain (AID 2302;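 active = growth inhibition above 50% at the single 2 µM test dose, taken to imply half-maximal potency below 2 µM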;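 also: 0% = DMSO untreated growth and 100% = chloroquine plus artemisinin killed control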). Conditions: P. falciparum Dd2 in RBCs, LDH growth readout, 72 h; at 2 µM; active compounds read high.
Test [2] can be described thus: HepG2 cytotoxicity, primary screen, cytotoxicity control for P. falciparum antimalarial project, cell-based, ATP luminescence (AID 2303;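 active = inhibition above 50%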;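 also: 0% = DMSO wells and 100% = digitonin-killed cells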). Conditions: HepG2 viability, 24-48 h, at 10 µM, active compounds read high.
In test [3] the target is L-lactate dehydrogenase (Plasmodium falciparum (isolate CDC / Honduras)) (UniProt Q27743). As to the kind of experiment: PfLDH activity inhibition – cell lysate, 3D7 strain, counter-screen for P. falciparum growth inhibition project (AID 2304).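 Also: 0% = vehicle and 100% = reference inhibitor.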 Conditions: P. falciparum 3D7 crude extract, LDH APAD/NBT absorbance; at 2 µM; active compounds read high. For orientation: A counterscreen serves to expose hits that act by an unwanted route or on another target.

The nature of test [4]: inhibition of 3D7 malaria parasite growth – strain 3D7 (AID 2306).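 Also: 0% = DMSO wells and 100% = chloroquine plus artemisinin control wells.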 To be noted: P. falciparum 3D7 erythrocytic growth, LDH absorbance, 72 h; at 2 µM; active compounds read high.
Test [5] concerns the target Calcium-dependent protein kinase 1 (Plasmodium falciparum (isolate 3D7)) (UniProt P62344). The experiment in a line: PfCDPK1 kinase inhibitors, biochemical, TCAMS library (AID 1159585; cut-off not given, nearly all actives have IC50 up to about 0.98 µM;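 also: inhibitors leave more ATP so luminescence rises with inhibition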). Conditions: recombinant PfCDPK1, Kinase-Glo ATP depletion luminescence. (In general: Kinase-Glo measures the ATP left after a reaction by luminescence.)
For test [6], the target named is Plasmodium falciparum protein kinase 6 (PK6, PF3D7_1337100) (UniProt Q8IDW1). As to the kind of experiment: PfPK6 kinase inhibitors, biochemical, TCAMS library (AID 1159586). Conditions: recombinant PfPK6, Kinase-Glo ATP depletion luminescence.
For test [7], the target named is Protein kinase 7 (PK7), Plasmodium falciparum 3D7 (PF3D7_0213400) (UniProt Q7YTF7). The experiment in a line: inhibition of Plasmodium PK7 catalytic activity – biochemical, TCAMS antimalarial set, Kinase-Glo luminescence (AID 1159587). To be noted: recombinant PfPK7, Kinase-Glo ATP depletion luminescence.
The target in test [8] is Calcium-dependent protein kinase 4 (Plasmodium falciparum (isolate 3D7)) (UniProt Q8IBS5). As to the kind of experiment: PfCDPK4 kinase inhibitors, biochemical, TCAMS library (AID 1159588; cut-off not given, nearly all actives have IC50 up to about 0.91 µM). Conditions: recombinant PfCDPK4, Kinase-Glo ATP depletion luminescence.

The text below walks through data of PubChem BioAssay.

As a reminder, the inhibition is the change of the read-out against control, counted positive when it falls.

SMILES strings stand for the structures. Unmarked numbers belong to inactive results. For part of these data: Measured potencies and affinities stand elsewhere. Calls of active or inactive are those of the source. Unless noted, no rule for the calls is given here.

Plasmodium falciparum protein kinase 6 (PK6, PF3D7_1337100), sequence (Q8IDW1 1-305): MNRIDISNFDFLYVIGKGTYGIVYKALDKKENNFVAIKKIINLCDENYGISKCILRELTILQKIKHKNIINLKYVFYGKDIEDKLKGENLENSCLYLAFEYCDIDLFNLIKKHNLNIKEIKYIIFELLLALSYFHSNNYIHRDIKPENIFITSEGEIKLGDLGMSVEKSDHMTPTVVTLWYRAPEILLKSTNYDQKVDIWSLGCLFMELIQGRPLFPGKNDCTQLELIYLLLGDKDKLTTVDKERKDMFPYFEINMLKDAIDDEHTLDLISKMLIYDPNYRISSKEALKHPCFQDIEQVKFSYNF
Calcium-dependent protein kinase 1 (Plasmodium falciparum (isolate 3D7)), sequence (P62344 whole entry, looked up): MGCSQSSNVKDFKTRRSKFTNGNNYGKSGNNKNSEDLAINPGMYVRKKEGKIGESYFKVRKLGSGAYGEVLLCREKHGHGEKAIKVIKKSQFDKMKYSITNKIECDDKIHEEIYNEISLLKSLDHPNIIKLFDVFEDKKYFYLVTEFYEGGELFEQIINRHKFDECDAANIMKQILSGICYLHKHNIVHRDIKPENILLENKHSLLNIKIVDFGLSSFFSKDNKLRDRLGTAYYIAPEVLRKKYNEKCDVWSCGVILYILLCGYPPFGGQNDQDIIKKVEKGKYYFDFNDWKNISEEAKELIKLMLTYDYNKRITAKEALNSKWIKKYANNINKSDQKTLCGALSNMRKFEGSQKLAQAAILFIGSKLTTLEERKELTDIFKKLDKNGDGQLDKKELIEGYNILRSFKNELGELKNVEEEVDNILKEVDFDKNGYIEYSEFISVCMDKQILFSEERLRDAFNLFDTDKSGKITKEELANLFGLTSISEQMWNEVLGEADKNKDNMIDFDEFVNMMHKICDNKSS
Protein kinase 7 (PK7), Plasmodium falciparum 3D7 (PF3D7_0213400), sequence (Q7YTF7 1-343): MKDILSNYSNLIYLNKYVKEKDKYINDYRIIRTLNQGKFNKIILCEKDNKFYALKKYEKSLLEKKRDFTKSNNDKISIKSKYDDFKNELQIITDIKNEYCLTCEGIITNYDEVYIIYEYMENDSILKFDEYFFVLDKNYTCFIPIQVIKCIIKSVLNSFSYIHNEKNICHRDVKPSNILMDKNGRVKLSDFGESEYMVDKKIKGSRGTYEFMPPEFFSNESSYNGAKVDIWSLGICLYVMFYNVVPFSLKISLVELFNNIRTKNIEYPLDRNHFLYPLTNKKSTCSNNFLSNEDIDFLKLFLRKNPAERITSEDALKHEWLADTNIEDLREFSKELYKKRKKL
L-lactate dehydrogenase (Plasmodium falciparum (isolate CDC / Honduras)), sequence (Q27743 whole entry, looked up): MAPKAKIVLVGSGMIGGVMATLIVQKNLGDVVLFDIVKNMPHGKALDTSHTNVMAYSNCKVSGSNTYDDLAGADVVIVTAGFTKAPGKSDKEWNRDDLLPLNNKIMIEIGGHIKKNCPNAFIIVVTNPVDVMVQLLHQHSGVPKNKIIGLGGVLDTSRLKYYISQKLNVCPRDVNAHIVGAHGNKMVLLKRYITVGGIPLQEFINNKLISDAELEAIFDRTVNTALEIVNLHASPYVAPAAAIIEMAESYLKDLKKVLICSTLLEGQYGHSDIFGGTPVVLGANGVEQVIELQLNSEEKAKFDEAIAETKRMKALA
Calcium-dependent protein kinase 4 (Plasmodium falciparum (isolate 3D7)), sequence (Q8IBS5 whole entry, looked up): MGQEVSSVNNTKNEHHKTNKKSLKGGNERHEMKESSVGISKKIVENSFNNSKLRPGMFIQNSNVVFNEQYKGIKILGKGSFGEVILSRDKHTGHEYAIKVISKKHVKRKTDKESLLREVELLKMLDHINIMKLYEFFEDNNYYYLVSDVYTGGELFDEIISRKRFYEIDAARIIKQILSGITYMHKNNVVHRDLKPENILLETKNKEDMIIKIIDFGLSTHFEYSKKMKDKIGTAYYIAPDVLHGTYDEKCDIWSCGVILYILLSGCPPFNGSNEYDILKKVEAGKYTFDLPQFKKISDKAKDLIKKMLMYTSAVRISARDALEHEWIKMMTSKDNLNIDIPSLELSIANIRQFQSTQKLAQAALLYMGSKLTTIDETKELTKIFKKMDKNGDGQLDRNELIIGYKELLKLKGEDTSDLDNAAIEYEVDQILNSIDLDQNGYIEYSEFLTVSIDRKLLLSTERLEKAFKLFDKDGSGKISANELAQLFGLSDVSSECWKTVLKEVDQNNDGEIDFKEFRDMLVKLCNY

For the compound `O=C(C=Cc1ccc(-c2ccccc2)cc1)N1CCC(CCN2CCC(c3c[nH]c4ccccc34)CC2)CC1`, the growth inhibition in test [1] is 16%; in test [4] it was 87% (active). Besides, the figures for the inhibition in test [2] and in test [3] were 44% and 2%, respectively. Besides, the result in test [5], in test [6], in test [7] and in test [8] was inactive.
For `COc1cccc(C(=O)NC(c2ccccc2OC)c2cc(Cl)c3cccnc3c2O)c1` (stereo not drawn), the growth inhibition in test [1] is 36%; in test [4], 91% (active). The inhibition in test [2] is 58% (active); in test [3] it was 4%. The outcome in test [5], in test [6], in test [7] and in test [8] was inactive.
As for `COc1ccc2ccc(F)c(CC(=O)N3CCOC(CNCc4cccc(-c5ccc(F)cc5)n4)C3)c2n1` (stereo not drawn), the growth inhibition in test [1] was 1%; in test [4] it was 92% (active). The inhibition is 5% in test [2] and 6% in test [3]. The result in test [5], in test [6], in test [7] and in test [8] was inactive.
Consider `NC(N)=Nc1ccc(CCc2ccc(N=C(N)N)cc2)cc1`, for which the growth inhibition was 95% (active) in test [1] and 96% (active) in test [4]. Besides, the inhibition in test [2] was 57% (active); in test [3], -1%. Also, the result in test [5], in test [6], in test [7] and in test [8] was inactive.
For `CN(C)CCN(Cc1ccccc1-c1ccc(CNCCc2ccccc2)cc1)C(=O)c1ccccc1`, the growth inhibition in test [1] was 97% (active); in test [4] it was 95% (active). The inhibition was 81% (active) in test [2] and -3% in test [3]. The outcome in test [5], in test [6], in test [7] and in test [8] was inactive.
With `Cc1ccc2nc(C)n(C3CCN(C(=O)Cc4ccccc4C)CC3)c2c1`, the growth inhibition in test [1] and in test [4] was 100% (active) throughout. The inhibition in test [2] was 2%; in test [3], 1%. Moreover, the result in test [5], in test [6], in test [7] and in test [8] was inactive.
Consider `COc1ccccc1C(C)NCC(=O)Nc1cc(C(F)(F)F)ccc1Cl` (stereo not drawn), for which the growth inhibition in test [1] is 85% (active); in test [4], 97% (active). The values for the inhibition in test [2] and in test [3] were 4% and -3%, respectively. The outcome in test [5], in test [6], in test [7] and in test [8] was inactive.
Take `CC(C)Cn1c(Sc2ccc(C#N)c([N+](=O)[O-])c2)nnc1-c1ccccc1Cl`: the growth inhibition was 46% in test [1] and 93% (active) in test [4]. Besides, the inhibition in test [2] is 18%; in test [3], 2%. Besides, the result in test [5], in test [6], in test [7] and in test [8] was inactive.
Regarding `O=C(Nc1ccc(Cl)c(Cl)c1)N1CCc2cc3nccc(N4CCN5CCC[C@H]5C4)c3cc21`, the growth inhibition in test [1] is 75% (active); in test [4], 100% (active). The inhibition is 2% in test [2] and -7% in test [3]. The outcome in test [5], in test [6], in test [7] and in test [8] was inactive.
`CCCNCc1ccc(-c2ccc(CN(CCOC)C(=O)Cc3cccnc3)cc2)nc1`: the figures for the growth inhibition in test [1] and in test [4] were 13% and 92% (active), respectively. In addition, the inhibition in test [2] was 10%; in test [3], -1%. Further, the outcome in test [5], in test [6], in test [7] and in test [8] was inactive.
On to `CN(Cc1cccc(C#N)c1)C1CCN(c2cc(NC(=O)c3ccc(F)cc3)ccn2)CC1`, for which the growth inhibition in test [1] is 23%; in test [4] it was 97% (active). For the same compound, the inhibition in test [2] was 4%; in test [3], -1%. Moreover, the result in test [5], in test [6], in test [7] and in test [8] was inactive.
Take `COc1cc(C(=O)N2CCN(C(C)C)CC2)ccc1CN(C)CCCN1CCN(c2cccc(Cl)c2Cl)CC1`: the growth inhibition in test [1] is 87% (active); in test [4], 101% (active). The inhibition in test [2] was 56% (active); in test [3] it was 0%. The outcome in test [5], in test [6], in test [7] and in test [8] was inactive.
In the case of `COc1ccc(CCCON2C(N)=NC(N)=NC2(C)C)cc1`, the growth inhibition is 94% (active) in test [1] and 95% (active) in test [4]. Besides, the inhibition in test [2] was 61% (active); in test [3], -1%. Besides, the result in test [5], in test [6], in test [7] and in test [8] was inactive.
Consider `CS(=O)(=O)Nc1ccc2[nH]cc(C3CCN(CC(O)C4CCN(C(=O)/C=C/c5ccc(Cl)c(Cl)c5)CC4)CC3)c2c1` (stereo not drawn), for which the growth inhibition in test [1] was -10%; in test [4], 101% (active). For the same compound, the values for the inhibition in test [2] and in test [3] were 28% and -3%, respectively. Further, the result in test [5], in test [6], in test [7] and in test [8] was inactive.
Turning to `CC(=O)Nc1ccc2[nH]cc(C3CCN(CCC4CCN(C(=O)/C=C/c5ccc(Cl)c(Cl)c5)CC4)CC3)c2c1`, the growth inhibition was 7% in test [1] and 95% (active) in test [4]. In addition, the inhibition in test [2] is 13%; in test [3], 4%. In addition, the result in test [5], in test [6], in test [7] and in test [8] was inactive.
As for `COc1ccc2nccc([C@@H](O)CN3CCC(NCc4ccc5c(c4)oc(=S)n5C)CC3)c2c1`, the growth inhibition in test [1] was 68% (active); in test [4] it was 100% (active). Moreover, the inhibition in test [2] was 14%; in test [3], -6%. The outcome in test [5], in test [6], in test [7] and in test [8] was inactive.
For the compound `FC(F)(F)c1ccc(/C=C/c2cncnc2Nc2ccc3nc(Cc4ccccc4)[nH]c3c2)cc1`, the growth inhibition is 101% (active) in test [1] and 100% (active) in test [4]. Also, the inhibition in test [2] is 21%; in test [3] it was 1%. The outcome in test [5], in test [6], in test [7] and in test [8] was inactive.
For the compound `CCc1ccccc1-c1csc(C(=O)NCC2CCN(Cc3ccc(C(C)(C)C)cc3)C2)c1` (stereo not drawn), the growth inhibition was 15% in test [1] and 90% (active) in test [4]. Besides, the results for the inhibition in test [2] and in test [3] were 25% and -2%, respectively. In addition, the result in test [5], in test [6], in test [7] and in test [8] was inactive.
Take `Cc1ccc(C2(CN3CCC(NC(=O)c4[nH]ncc4Cl)CC3)CCCCC2)cc1`: the growth inhibition in test [1] was 96% (active); in test [4] it was 97% (active). Moreover, the inhibition is -11% in test [2] and -3% in test [3]. The result in test [5], in test [6], in test [7] and in test [8] was inactive.
Consider `O=C(Nc1cccc(-c2ccc(-c3nc4ccc(C(F)(F)F)cc4[nH]3)cc2)c1)c1cccnc1`, for which the growth inhibition in test [1] was 97% (active); in test [4], 101% (active). The values for the inhibition in test [2] and in test [3] were 73% (active) and -9%, respectively. The outcome in test [5], in test [6], in test [7] and in test [8] was inactive.
`CCOc1ccc(C(C)NC(=O)Nc2ccccc2)cc1OCC` (stereo not drawn): the growth inhibition in test [1] is 95% (active); in test [4], 96% (active). Moreover, the inhibition in test [2] was 14%; in test [3], 1%. In addition, the outcome in test [5], in test [6], in test [7] and in test [8] was inactive.
